# Among all 5,500 compounds or so, about 2,000 (36%) were called active. Another 18% or so got no clear call; they are omitted. The list shows a part of the results. Unmarked numbers belong to inactive results. Cut-off read from the data, not from the text of the source: active = normalized growth mostly below about 0.91 (no sharp cut-off); inconclusive = no clear call, values can overlap the other calls; inactive = mostly above about 0.92.
# Test: chemical genetic growth profiling, strain panel (AID 1159580);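 note: tested at 20 µM; growth read once vehicle control cultures reached saturation at 30 °C; 1 = growth at the plate median or of vehicle wells; lower values mean less growth of the strain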
# Conditions: S. cerevisiae deletion strains, growth OD
# [1] = locus YAL021C, strain ccr4, hits give low values
# [2] = locus YAL026C, strain drs2, hits give low values
# [3] = locus YAL030W, strain snc1, hits give low values
# [4] = locus YBL061C, strain skt5, hits give low values
# [5] = locus YBR009C, strain hhf1, hits give low values
# [6] = locus YBR023C, strain chs3, hits give low values
# [7] = locus YBR171W, strain sec66, hits give low values
# [8] = locus YBR231C, strain swc5, hits give low values
# [9] = locus YBR279W, strain paf1, hits give low values
# [10] = locus YCL011C, strain gbp2, hits give low values
# [11] = locus YCL016C, strain dcc1, hits give low values
# [12] = locus YCL069W, strain vba3, hits give low values
# [13] = locus YCR088W, strain abp1, hits give low values
# [14] = locus YDL005C, strain med2, hits give low values
# [15] = locus YDL040C, strain nat1, hits give low values
# [16] = locus YDR001C, strain nth1, hits give low values
# [17] = locus YDR069C, strain doa4, hits give low values
# [18] = locus YDR137W, strain rgp1, hits give low values
# [19] = locus YDR159W, strain sac3, hits give low values
# [20] = locus YDR297W, strain sur2, hits give low values
# [21] = locus YDR334W, strain swr1, hits give low values
# [22] = locus YDR335W, strain msn5, hits give low values
# [23] = locus YDR392W, strain spt3, hits give low values
# [24] = locus YEL003W, strain gim4, hits give low values
# [25] = locus YEL037C, strain rad23, hits give low values
# [26] = locus YEL061C, strain CIN8 (second series), hits give low values
# [27] = locus YER015W, strain faa2, hits give low values
# [28] = locus YER016W, strain bim1, hits give low values
# [29] = locus YER111C, strain swi4, hits give low values
# [30] = locus YER155C, strain BEM2 (second series), hits give low values
# [31] = locus YFR010W, strain ubp6, hits give low values
# [32] = locus YGL167C, strain pmr1, hits give low values
# [33] = locus YGL173C, strain kem1, hits give low values
# [34] = locus YGL227W, strain vid30, hits give low values
# [35] = locus YGL240W, strain doc1, hits give low values
# [36] = locus YGL253W, strain hxk2, hits give low values
# [37] = locus YHR013C, strain ard1, hits give low values
# [38] = locus YHR027C, strain rpn1, hits give low values
# [39] = locus YHR030C, strain SLT2, hits give low values
# [40] = locus YHR079C, strain IRE1, hits give low values
# [41] = locus YHR142W, strain chs7, hits give low values
# [42] = locus YJL092W, strain hpr5, hits give low values
# [43] = locus YJL095W, strain BCK1 (second series), hits give low values
# [44] = locus YJL095W, strain BCK1, hits give low values
# [45] = locus YJL115W, strain asf1, hits give low values
# [46] = locus YJL129C, strain trk1, hits give low values
# [47] = locus YJL154C, strain vps35, hits give low values
# [48] = locus YJL164C, strain tpk1, hits give low values
# [49] = locus YJL166W, strain qcr8, hits give low values
# [50] = locus YJR066W, strain TOR1, hits give low values
# [51] = locus YKL160W, strain elf1, hits give low values
# [52] = locus YKR026C, strain gcn3, hits give low values
# [53] = locus YKR091W, strain srl3, hits give low values
# [54] = locus YLL001W, strain dnm1, hits give low values
# [55] = locus YLL026W, hits give low values
# [56] = locus YLL041C, strain sdh2, hits give low values
# [57] = locus YLR027C, strain aat2, hits give low values
# [58] = locus YLR113W, strain HOG1, hits give low values
# [59] = locus YLR221C, strain rsa3, hits give low values
# [60] = locus YLR258W, strain gsy2, hits give low values
# [61] = locus YLR262C, strain YPT6 (second series), hits give low values
# [62] = locus YLR320W, strain mms22, hits give low values
# [63] = locus YLR342W, strain FKS1, hits give low values
# [64] = locus YLR357W, strain rsc2, hits give low values
# [65] = locus YLR370C, strain arc18, hits give low values
# [66] = locus YLR384C, strain iki3, hits give low values
# [67] = locus YML120C, strain ndi1, hits give low values
# [68] = locus YMR058W, strain fet3, hits give low values
# [69] = locus YMR125W, strain sto1, hits give low values
# [70] = locus YMR129W, hits give low values
# [71] = locus YMR205C, strain PFK2, hits give low values
# [72] = locus YMR231W, strain pep5, hits give low values
# [73] = locus YNL071W, strain lat1, hits give low values
# [74] = locus YNL183C, strain NPR1, hits give low values
# [75] = locus YNL209W, strain ssb2, hits give low values
# [76] = locus YNL248C, strain rpa49, hits give low values
# [77] = locus YNL322C, strain KRE1 (second series), hits give low values
# [78] = locus YNR049C, strain mso1, hits give low values
# [79] = locus YOR001W, strain rrp6, hits give low values
# [80] = locus YOR070C, strain gyp1, hits give low values
# [81] = locus YOR080W, strain dia2, hits give low values
# [82] = locus YOR083W, strain WHI5, hits give low values
# [83] = locus YOR106W, strain vam3, hits give low values
# [84] = locus YOR231W, strain MKK1, hits give low values
# [85] = locus YOR265W, strain rbl2, hits give low values
# [86] = locus YOR270C, strain vph1, hits give low values
# [87] = locus YOR290C, strain snf2, hits give low values
# [88] = locus YPL051W, strain arl3, hits give low values
# [89] = locus YPL078C, strain atp4, hits give low values
# [90] = locus YPL106C, strain sse1, hits give low values
# [91] = locus YPL240C, strain hsp82, hits give low values
# [92] = locus YPL256C, strain CLN2, hits give low values
structure (smiles),measurement,setting,value
Cc1c(S(=O)(=O)O)oc2c1C(=O)C(=O)c1c-2ccc2c1CCCC2(C)C,normalized growth,[1],0.946
same,normalized growth,[2],0.923
same,normalized growth,[3],0.92 (active)
same,normalized growth,[4],0.954
same,normalized growth,[5],0.885 (active)
same,normalized growth,[6],0.943
same,normalized growth,[7],0.937
same,normalized growth,[8],0.889 (active)
same,normalized growth,[9],0.985
same,normalized growth,[10],0.861 (active)
same,normalized growth,[11],0.958
same,normalized growth,[12],0.983
same,normalized growth,[13],0.946
same,normalized growth,[14],0.963
same,normalized growth,[15],0.959
same,normalized growth,[16],0.955
same,normalized growth,[17],0.874 (active)
same,normalized growth,[18],0.631 (active)
same,normalized growth,[19],0.808 (active)
same,normalized growth,"locus YDR195W, strain ref2",0.974
same,normalized growth,[20],0.939
same,normalized growth,[21],0.924
same,normalized growth,[22],0.962
same,normalized growth,[23],0.586 (active)
same,normalized growth,[24],0.928
same,normalized growth,[25],0.947
same,normalized growth,[26],0.956
same,normalized growth,[27],0.93
same,normalized growth,[28],0.94
same,normalized growth,[29],0.965
same,normalized growth,[30],0.779 (active)
same,normalized growth,[31],0.943
same,normalized growth,[32],0.928
same,normalized growth,[33],0.965
same,normalized growth,[34],0.968
same,normalized growth,[35],0.817 (active)
same,normalized growth,[36],0.982
same,normalized growth,[37],0.913
same,normalized growth,[38],0.962
same,normalized growth,[39],0.982
same,normalized growth,[40],0.959
same,normalized growth,[41],0.994
same,normalized growth,[42],0.956
same,normalized growth,[43],0.912 (active)
same,normalized growth,[44],0.979
same,normalized growth,[45],0.952
same,normalized growth,[46],0.859 (active)
same,normalized growth,[47],0.969
same,normalized growth,[48],0.918
same,normalized growth,[49],0.893 (active)
same,normalized growth,[50],0.934
same,normalized growth,[51],0.896 (active)
same,normalized growth,[52],0.932
same,normalized growth,[53],0.95
same,normalized growth,[54],0.962
same,normalized growth,[55],0.924 (active)
same,normalized growth,[56],0.938
same,normalized growth,[57],0.9 (active)
same,normalized growth,[58],0.967
same,normalized growth,[59],0.891 (active)
same,normalized growth,[60],0.95
same,normalized growth,[61],0.57 (active)
same,normalized growth,[62],0.871 (active)
same,normalized growth,[63],0.916
same,normalized growth,[64],0.905
same,normalized growth,[65],0.949
same,normalized growth,[66],0.926
same,normalized growth,[67],0.9 (active)
same,normalized growth,[68],0.839 (active)
same,normalized growth,[69],1
same,normalized growth,[70],0.918 (active)
same,normalized growth,[71],0.912
same,normalized growth,[72],0.933
same,normalized growth,[73],0.726 (active)
same,normalized growth,[74],0.932
same,normalized growth,[75],0.955
same,normalized growth,[76],0.962
same,normalized growth,[77],0.916
same,normalized growth,[78],0.976
same,normalized growth,[79],0.935
same,normalized growth,[80],0.949
same,normalized growth,[81],0.93
same,normalized growth,[82],0.856 (active)
same,normalized growth,[83],0.821 (active)
same,normalized growth,[84],0.98
same,normalized growth,[85],0.937
same,normalized growth,[86],0.956
same,normalized growth,[87],0.95
same,normalized growth,[88],0.873 (active)
same,normalized growth,[89],0.931
same,normalized growth,[90],0.857
same,normalized growth,[91],0.921 (active)
same,normalized growth,[92],0.968
Cc1coc2c1C(=O)C(=O)c1c-2ccc2c1CCCC2(C)C,normalized growth,[1],0.912
same,normalized growth,[2],0.869 (active)
same,normalized growth,[3],0.936
same,normalized growth,[4],0.968
same,normalized growth,[5],0.882 (active)
same,normalized growth,[6],0.951
same,normalized growth,[7],0.916
same,normalized growth,[8],0.815 (active)
same,normalized growth,[9],0.944
same,normalized growth,[10],0.913
same,normalized growth,[11],0.904 (active)
same,normalized growth,"locus YCL061C, strain MRC1, hits give low values",0.91 (active)
same,normalized growth,[12],0.95
same,normalized growth,[13],0.955
same,normalized growth,[14],0.945
same,normalized growth,[15],0.948
same,normalized growth,[16],0.949
same,normalized growth,[17],0.925
same,normalized growth,[18],0.439 (active)
same,normalized growth,[19],0.582 (active)
same,normalized growth,"locus YDR195W, strain ref2",0.989
same,normalized growth,[20],0.951
same,normalized growth,[21],0.923
same,normalized growth,[22],0.929
same,normalized growth,[23],0.196 (active)
same,normalized growth,[24],0.903 (active)
same,normalized growth,[25],0.947
same,normalized growth,[26],0.905 (active)
same,normalized growth,[27],0.951
same,normalized growth,[28],0.926
same,normalized growth,[29],0.953
same,normalized growth,[30],0.592 (active)
same,normalized growth,[31],0.902
same,normalized growth,[32],0.946
same,normalized growth,[33],0.97
same,normalized growth,[34],0.962
same,normalized growth,[35],0.801 (active)
same,normalized growth,[36],0.828 (active)
same,normalized growth,[37],0.815 (active)
same,normalized growth,[38],0.957
same,normalized growth,[39],0.81 (active)
same,normalized growth,[40],0.859
same,normalized growth,[41],0.868 (active)
same,normalized growth,[42],0.94
same,normalized growth,[43],0.925
same,normalized growth,[44],0.855 (active)
same,normalized growth,[45],0.953
same,normalized growth,[46],0.738 (active)
same,normalized growth,[47],0.957
same,normalized growth,[48],0.927
same,normalized growth,[49],0.94
same,normalized growth,"locus YJL187C, strain SWE1, hits give low values",0.965
same,normalized growth,[50],0.835
same,normalized growth,[51],0.886 (active)
same,normalized growth,[52],0.943
same,normalized growth,[53],0.946
same,normalized growth,[54],0.886 (active)
same,normalized growth,[55],0.936
same,normalized growth,[56],0.958
same,normalized growth,[57],0.911 (active)
same,normalized growth,[58],0.821 (active)
same,normalized growth,[59],0.873 (active)
same,normalized growth,[60],0.964
same,normalized growth,[61],0.485 (active)
same,normalized growth,[62],0.79 (active)
same,normalized growth,[63],0.904 (active)
same,normalized growth,[64],1.07
same,normalized growth,[65],0.927
same,normalized growth,[66],0.96
same,normalized growth,[67],0.905 (active)
same,normalized growth,[68],0.913
same,normalized growth,[69],0.975
same,normalized growth,[70],0.938
same,normalized growth,[71],0.735 (active)
same,normalized growth,[72],0.953
same,normalized growth,[73],0.766 (active)
same,normalized growth,[74],0.82 (active)
same,normalized growth,[75],0.954
same,normalized growth,[76],1.03
same,normalized growth,[77],0.949
same,normalized growth,[78],0.954
same,normalized growth,[79],0.927
same,normalized growth,[80],0.911 (active)
same,normalized growth,[81],0.949
same,normalized growth,[82],0.928
same,normalized growth,[83],0.852 (active)
same,normalized growth,[84],0.867
same,normalized growth,[85],0.948
same,normalized growth,[86],0.809
same,normalized growth,[87],0.958
same,normalized growth,[88],0.913 (active)
same,normalized growth,[89],0.853 (active)
same,normalized growth,[90],0.852
same,normalized growth,[91],0.944
same,normalized growth,[92],0.894
